MmCpn inh: Inhibitors of TCP-1 ring complex (TRiC) of Methanococcus maripaludis (MmCpn): qHTS; 330,000 compounds, 0.031% hits; AID 504842, 2011; Potency, µM (highest dose often 76.9 µM), without a hit: at the top dose activity, negative = inhibition, usual class: inhibitors; Chaperonin Mm-Cpn (Methanococcus maripaludis); purified Mm-Cpn ATPase, ADP Transcreener TR-FRET; note: potency is the fitted concentration of half-maximal effect; % is set by controls: 0 for no effect and ±100 for the full control effect; nearly all actives have a fitted effect of over 80% in size
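TR-FRET (320 nm excitation; 590 and 665 nm emission) reports ADP made from 10 uM ATP by 25 nM enzyme; compounds were preincubated 10 min, reaction run 30 min, both at 37°C.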
CCT chaperon mod: High-Throughput Screening for Modulators of Cytosolic Chaperonin Activity; purified chaperonin ATPase assay, HTRF ADP detection, 30 min; activity change, % (no concentration beside the values), hits read low; 360,000 compounds, 0.3% hits; AID 651819, 2012; in the data active = activity change below about -30%; note: % is set by controls: 0 for no effect and ±100 for the full control effect
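TRiC at 40 or 20 nM final (batch-dependent) in 30 mM Tris pH 7.4, 100 mM KCl, 5 mM MgCl2, 1 mM DTT, with compound at single 76 uM and 10 uM ATP, 30 min at 37 deg C. ADP detected by HTRF Transcreener, 665/615 ratio.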
Anesthetic bind: qHTS Assay for Identification of Novel General Anesthetics. Potency, µM (doses to about 77.5 µM), without a hit: at the top dose activity change, negative = displacement, usual class: inhibitors. Ferritin light chain (Equus caballus), P02791. 350,000 compounds, 0.074% hits. AID 485281, 2010. apoferritin/1-aminoanthracene competitive binding, fluorescence; note: potency is the fitted concentration of half-maximal effect; % is set by controls: 0 for no effect and ±100 for the full control effect; nearly all actives have a fitted effect of over 20% in size
Target sequence (P02791 2-175 limits assumed): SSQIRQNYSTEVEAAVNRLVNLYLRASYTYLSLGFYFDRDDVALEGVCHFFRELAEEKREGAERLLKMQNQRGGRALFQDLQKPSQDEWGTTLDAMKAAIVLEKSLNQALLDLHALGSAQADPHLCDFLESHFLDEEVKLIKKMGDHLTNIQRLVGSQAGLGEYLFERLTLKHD
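Read-out: endpoint 1-AMA fluorescence, excitation 380 nm and emission 535 nm, after compounds sit 10 min at room temperature with 10 uM horse-spleen apoferritin in 50% saturated 1-AMA/PBS. Values come from four-parameter Hill fits.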
AT treatment: qHTS Assay for Identifying a Potential Treatment of Ataxia-Telangiectasia | F2112 A-T fibroblasts, KAP-1 phosphorylation AlphaLISA; neocarzinostatin DNA damage 30 min before lysis | 320,000 compounds, 0.19% hits | Potency, µM (top dose mostly 57.5 µM), for the others: top-dose activation, most hits filed as activators; note: potency is the fitted concentration of half-maximal effect; % of control where 0% means no effect; nearly all actives have a fitted effect of over 45% in size
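ATM-like activity read as KAP-1 phosphorylation via AlphaLISA donor/acceptor antibody pairs after lysis and 6 hr at 25C. Cells were ATM-null patient fibroblasts (F2112, hTERT), dosed 60 min, then exposed to the DSB inducer NCS for 30 min.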
An asterisk follows results filed as active; [ ] = dose if it differs, or a comment. Most compounds without a hit are left out; they make up all but 0.47% or so of the library. Unless noted, calls come from the whole dose curve; as a rule, active = well fitted curve in the direction sought with a large enough effect; inconclusive = small, poorly fitted or top-dose-only effect, or another doubt; inactive = no such curve, though single readings can be large; an effect the other way counts as inactive or inconclusive.

`CCn1c(C(=O)NC2CCC(C)CC2)cc2sccc21` (stereo unspecified) gave MmCpn inh -0.1%, CCT chaperon mod -80.2*, Anesthetic bind -7.8% and AT treatment 11.2%.
O=C(c1cc2cc(F)ccc2[nH]1)N1CCc2ccccc21 was read as MmCpn inh 0.3%, CCT chaperon mod 0.3, Anesthetic bind -9.9% and AT treatment 11.9%.
For Cc1sc2nc(-c3ccc(Br)cc3)oc(=O)c2c1C the results were MmCpn inh -0.8%, CCT chaperon mod -37.9*, Anesthetic bind -4.4% and AT treatment -6.6%.
`Cc1cnc(C(=O)OCC(=O)NC23CC4CC(CC(C4)C2)C3)cn1` gave MmCpn inh -0.7%, CCT chaperon mod -0.9, Anesthetic bind 10µM* and AT treatment -4.5%.
Screening Cc1onc(-c2ccccc2Cl)c1C(=O)OCC(=O)Nc1ccc2c(c1)OCO2 returned MmCpn inh -1.4%, CCT chaperon mod -3.8, Anesthetic bind -13.4% and AT treatment 9.7%.
For Cc1cc(NC(=O)C2CCCN(S(=O)(=O)c3cn(C)cn3)C2)ccc1Br (stereo unspecified) the results were Anesthetic bind 51.0%.
Screening COc1ccccc1NC(=O)CSc1nc2ccccc2c2nc(-c3ccccc3)nn12 returned Anesthetic bind -0.5%.
Cc1cc(C)n(Cc2ccc(C(=O)O)o2)n1 was read as MmCpn inh 0.6%, CCT chaperon mod -4.8, Anesthetic bind -4.6% and AT treatment 0.2%.
Screening O=C(Nc1cccc(Cl)c1)OCc1cnc(Cl)s1 returned MmCpn inh -9.3%, CCT chaperon mod -3.4, Anesthetic bind 10µM* and AT treatment 2.8%.
For Cc1ccc(N2CCN(C(=O)c3cn(C)c4ccc(S(=O)(=O)N(C)C5CCCCC5)cc4c3=O)CC2C)cc1 (stereo unspecified) the results were Anesthetic bind 4.1%.
COc1ccc(-c2oc3ccccc3c2C(=O)OCc2ccc(O)cc2)cc1 was read as MmCpn inh -1.6%, CCT chaperon mod 0.5, Anesthetic bind 7.1% and AT treatment 24.7%.
Screening CC(=O)c1c(C)nc(-c2ccc(Cl)cc2)nc1NC(=O)C(C)C returned MmCpn inh -0.9%, CCT chaperon mod -74.4*, Anesthetic bind -10.3% and AT treatment 8.6%.
CC1(C)C2CCC1(C)C(OCCNCCOC(=O)Nc1ccccc1)C2 (stereo unspecified) was read as MmCpn inh -4.0%, CCT chaperon mod -39.7*, Anesthetic bind -21.8% and AT treatment 0.0%.
For CCOc1ccc(NC(=O)CC2C(=O)N(c3ccc(C)cc3)C(=O)N2CCC2=CCCCC2)cc1 (stereo unspecified) the results were Anesthetic bind 37.5%.
`Cc1nc(-n2nc(C)c(CCC(C)C)c2C)sc1C(=O)Nc1ccc(Br)cc1` gave Anesthetic bind -2.8%.
For O=C(O)CN1C(=O)/C(=C/c2cccc(Cl)c2)Oc2ccccc21 the results were MmCpn inh -6.0%, CCT chaperon mod -1.2, Anesthetic bind 17.1% and AT treatment 5.01µM*.
O=C(O)CCCN1C(=O)/C(=C/C=C/c2ccco2)SC1=S was read as MmCpn inh -2.8%, CCT chaperon mod -2.1, Anesthetic bind 3.5% and AT treatment 3.98µM*.
`O=C(Nc1ccncc1)C1CC1c1ccccc1` (stereo unspecified) gave MmCpn inh 1.8%, CCT chaperon mod -2.1, Anesthetic bind -12.5% and AT treatment -0.4%.
Screening CCCCc1nnc(NC(=O)Cn2cnc3ccccc3c2=O)s1 returned MmCpn inh 0.5%, CCT chaperon mod -1.7, Anesthetic bind -2.1% and AT treatment -1.7%.
Cc1nc(NC(=S)NC(=O)c2ccccc2)sc1C was read as MmCpn inh 0.0%, CCT chaperon mod -33.3*, Anesthetic bind 32.2% and AT treatment -5.7%.
For Cc1cc(C)n(Cc2ccc(C(=O)NN)o2)n1 the results were MmCpn inh -0.4%, CCT chaperon mod -49.9*, Anesthetic bind -12.2% and AT treatment 6.5%.
O=C1C=CC(=O)C2=C1C1c3ccccc3C2c2ccccc21 was read as Anesthetic bind -15.9%.
For COc1ccc(C2C(C#N)=C(N)Oc3c2oc(CO)cc3=O)c(OC)c1OC (stereo unspecified) the results were MmCpn inh 0.8%, CCT chaperon mod -34.4*, Anesthetic bind -9.1% and AT treatment -1.1%.
Screening O=S(=O)(NCCN1CCCC1)c1ccc(Br)cc1 returned MmCpn inh -1.2%, CCT chaperon mod 1.5, Anesthetic bind 2.3% and AT treatment 1.2%.
CCc1ccc(NS(=O)(=O)c2cc3c4c(c2)CCN4C(=O)CC3)cc1 was read as MmCpn inh 0.7%, CCT chaperon mod -61.2* and AT treatment -10.3%.
CO[C@@H]1COC(=O)C/C=C\[C@@H](C)[C@H](OC)COC(=O)[C@H](COCc2ccccc2)NC(=O)C/C=C\[C@H]1C was read as Anesthetic bind 6.9%[15.3 µM].
`Cc1ccc(C(=O)/C=C/C(=O)c2ccc(C)cc2)cc1` gave MmCpn inh 2.7%, CCT chaperon mod 0.4, Anesthetic bind -10.2% and AT treatment 25.1µM*.
COc1ccc(N2CCN(S(=O)(=O)CCNC(=O)COc3ccc(Cl)cc3)CC2)cc1 was read as MmCpn inh -0.3%, CCT chaperon mod -40.1*, Anesthetic bind -7.0% and AT treatment 1.1%.
Clc1ccc(C2Nc3cccc4cccc(c34)N2)cc1 was read as MmCpn inh 0.7%, CCT chaperon mod -55.5*, Anesthetic bind 8.9% and AT treatment -4.7%.
`CCC(=O)N1c2ccccc2[C@@H](N(C(C)=O)c2ccccc2)C[C@H]1C` gave MmCpn inh -0.8%, CCT chaperon mod -78.7*, Anesthetic bind -14.8% and AT treatment 1.0%.
Screening O=C(NCCc1ccccc1)c1cc2sccc2n1Cc1ccc(F)cc1 returned Anesthetic bind 89.2%.
For CCCNC(=O)OCCC12CC3CC(CC(C3)C1)C2 the results were MmCpn inh -1.8%, CCT chaperon mod -1.5, Anesthetic bind inconclusive and AT treatment 31.6µM*.
`CCCC1=Nc2cc(C(=O)NC3CCCCC3)ccc2Sc2ccc(C)cc21` gave Anesthetic bind 6.6%.
CC1(C)C(=O)OC(C(=O)c2ccccc2)C(C)(C)C1=O (stereo unspecified) was read as MmCpn inh -3.6%, CCT chaperon mod -3.2, Anesthetic bind 8.91µM* and AT treatment 10.5%.
Screening Cc1onc(-c2ccccc2)c1C(=O)OCC(=O)Nc1ccc2c(c1)OCO2 returned MmCpn inh -1.0%, CCT chaperon mod -43.3*, Anesthetic bind -15.5% and AT treatment 7.6%.
N#CCc1nc(-c2cc3ccccc3oc2=O)cs1 was read as MmCpn inh -12.8%, CCT chaperon mod -32.0*, Anesthetic bind -13.5% and AT treatment -5.0%.
